Experimental data reported in PubChem BioAssay.
Calls of active or inactive are those of the source. Unless noted, no rule for the calls is given here.

How the values were obtained:
[1] = A549 cell viability effects, profiling panel, calcein-AM fluorescence, 48 h, basal (AID 1162); details: higher = more signal; also: test concentration not given here
[2] = adipocyte viability effects, profiling panel, cell-based, 3T3-L1 adipocytes, calcein-AM fluorescence, 48 h, basal (AID 1163); details: 3T3-L1 adipocytes viability, higher = more signal; also: test concentration not given here
[3] = HepG2 cell viability effects, profiling panel, calcein-AM fluorescence, 48 h, basal (AID 1164); details: higher = more signal; also: test concentration not given here
[4] = MM1S cell viability effects, profiling panel, calcein-AM fluorescence, 48 h, basal (AID 1165); details: higher = more signal;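 also: viability of MM1S multiple myeloma cells under basal unstimulated conditions; test concentration not given here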
[5] = basal RPMI8226 viability, no added stimulus, profiling panel, cell-based, calcein-AM fluorescence, 48 h, PK04 Diversity Set (AID 1166); details: RPMI8226 myeloma viability, higher = more signal;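 also: cells grown under basal conditions without added stimulus; test concentration not given here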
[6] = basal HepG2 mitochondrial membrane potential changes, profiling panel, cell-based, JC-1 fluorescence, 24 h, 100 nL compound (AID 1167); details: higher = more signal; also: test concentration not given here
[7] = basal 3T3-L1 adipocyte mitochondrial potential changes, profiling panel, cell-based, JC-1 fluorescence, 3T3-L1 adipocytes, 24 h, 100 nL compound (AID 1168); details: JC-1 mitochondrial fluorescence, higher = more signal, called active from +8 up or from −8 down; also: test concentration not given here
[8] = basal RPMI8226 mitochondrial membrane potential changes, profiling panel, cell-based, JC-1 fluorescence, 24 h, 100 nL compound (AID 1169); details: RPMI8226 myeloma, JC-1 mitochondrial potential fluorescence, higher = more signal; also: test concentration not given here
[9] = basal MM1S mitochondrial membrane potential changes, profiling panel, cell-based, JC-1 fluorescence, 24 h, 100 nL compound (AID 1170); details: higher = more signal; also: test concentration not given here
[10] = A549 lung cancer cell viability effects, profiling panel, resazurin fluorescence, 24 h, PK04 Diversity Set (AID 1171); details: higher = more signal, called active from +8 up or from −8 down; also: test concentration not given here
[11] = HepG2 liver cancer cell viability effects, profiling panel, resazurin fluorescence, 24 h, PK04 Diversity Set (AID 1172); details: higher = more signal; also: test concentration not given here
[12] = basal S. cerevisiae growth modulation, no modifier, primary screen, OD600, strain BY4716, 24 h, basal condition (AID 1173); details: OD600, 24 h, higher = more signal, called active from +8 up or from −8 down
[13] = MM1S myeloma cell viability, profiling panel, resazurin fluorescence, basal, 24 h, PK04 Diversity Set (AID 1174); details: higher = more signal, called active from +8 up or from −8 down;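 also: MM1S multiple myeloma cell line; test concentration not given here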
[14] = target: Dihydroorotate dehydrogenase (quinone), mitochondrial (Plasmodium falciparum (isolate 3D7)) (UniProt Q08210); test: PfDHODH enzyme inhibitors, primary screen, biochemical, C-terminal His tag, absorbance 600 nm (AID 1175); details: DCIP absorbance 600 nm, higher = more signal, called active from +8 up or from −8 down;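 also: recombinant parasite enzyme with a five histidine tag at its C terminus; test concentration not given here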
Chain of Dihydroorotate dehydrogenase (quinone), mitochondrial (Plasmodium falciparum (isolate 3D7)) (Q08210 whole entry, looked up): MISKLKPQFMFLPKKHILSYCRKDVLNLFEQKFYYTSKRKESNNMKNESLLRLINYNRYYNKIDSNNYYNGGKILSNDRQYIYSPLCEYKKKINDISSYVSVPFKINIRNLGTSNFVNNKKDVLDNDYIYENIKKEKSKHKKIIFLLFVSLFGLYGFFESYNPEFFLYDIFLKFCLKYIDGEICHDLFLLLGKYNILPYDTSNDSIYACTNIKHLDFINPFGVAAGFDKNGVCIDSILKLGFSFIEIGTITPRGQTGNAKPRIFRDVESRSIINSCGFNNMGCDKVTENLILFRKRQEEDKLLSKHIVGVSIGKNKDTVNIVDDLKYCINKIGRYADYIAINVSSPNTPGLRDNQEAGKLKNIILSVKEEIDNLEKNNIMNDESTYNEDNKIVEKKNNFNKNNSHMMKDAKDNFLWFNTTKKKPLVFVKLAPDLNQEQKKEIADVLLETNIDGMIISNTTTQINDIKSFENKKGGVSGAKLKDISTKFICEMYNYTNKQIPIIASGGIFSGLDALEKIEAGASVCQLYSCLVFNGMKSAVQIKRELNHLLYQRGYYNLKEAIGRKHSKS

[15] = P. aeruginosa biofilm formation inhibitors, primary screen, strain PAO1, LB-PBS medium, absorbance 600 nm (AID 1176); also: test concentration not given here; details: P. aeruginosa PAO1 growth/biofilm, A600, 12 h; higher = more signal
[16] = S. cerevisiae RM11-1a growth modifiers, primary screen, strain RM11-1a, OD600, basal, 24 h (AID 1177); details: OD600, 24 h, higher = more signal, called active from +8 up or from −8 down;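 also: cultures grown under basal conditions with no added stressor; test concentration not given here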
[17] = E. coli acrAB mutant growth effects, primary screen, E. coli filamentation inducers, strain DRC39, OD650, 24 h (AID 1178); details: higher = more signal, called active from +8 up or from −8 down;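 also: growth measured as culture turbidity by optical density at 650 nm; test concentration not given here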
[18] = E. coli acrAB mutant growth effects, primary screen, E. coli filamentation inducers, strain DRC39, OD650, 48 h (AID 1179);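 also: screen aims at cell division blockers that make cells filament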; details: E. coli DRC39 delta-acrAB growth, higher = more signal, called active from +8 up or from −8 down
[19] = RPMI8226 myeloma cell viability, profiling panel, resazurin fluorescence, basal, 24 h, PK04 Diversity Set (AID 1180); details: higher = more signal;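 also: RPMI8826 multiple myeloma cell line at 5000 cells per well; test concentration not given here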
[20] = target: E3 ubiquitin-protein ligase XIAP (Homo sapiens) (UniProt P98170); test: XIAP binders, primary screen, biophysical, small-molecule microarray, fluorescence 635 nm (AID 1181); details: small-molecule microarray binding, higher = more signal;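 also: score merges 667 nm emission and signal to noise over triplicate slides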
Chain of E3 ubiquitin-protein ligase XIAP (Homo sapiens) (P98170 whole entry, looked up): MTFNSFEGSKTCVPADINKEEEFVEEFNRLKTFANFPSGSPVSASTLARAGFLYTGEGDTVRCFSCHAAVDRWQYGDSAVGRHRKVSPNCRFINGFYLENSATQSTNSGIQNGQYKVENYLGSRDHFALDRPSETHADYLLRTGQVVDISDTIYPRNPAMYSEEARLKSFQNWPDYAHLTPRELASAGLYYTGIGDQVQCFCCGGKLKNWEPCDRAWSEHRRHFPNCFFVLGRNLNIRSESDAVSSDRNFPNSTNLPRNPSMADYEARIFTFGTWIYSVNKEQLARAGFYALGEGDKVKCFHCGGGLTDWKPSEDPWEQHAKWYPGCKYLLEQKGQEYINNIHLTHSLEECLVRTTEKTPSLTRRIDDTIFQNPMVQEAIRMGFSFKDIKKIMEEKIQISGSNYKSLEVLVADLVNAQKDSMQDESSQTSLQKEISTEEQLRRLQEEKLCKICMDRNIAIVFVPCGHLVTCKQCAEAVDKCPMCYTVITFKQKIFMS

Row | Structure (SMILES) | z-score [1] | z-score [2] | z-score [3] | z-score [4] | z-score [5] | z-score [6] | z-score [7] | z-score [8] | z-score [9] | z-score [10] | z-score [11] | z-score [12] | z-score [13] | composite z-score [14] | z-score [15] | z-score [16] | z-score [17] | z-score [18] | z-score [19] | composite z-score [20]
1 | COc1ccccc1CN1C(=O)c2ccccc2[C@@H](C(=O)NCCN2CCOCC2)[C@@H]1c1ccc(CO)cc1 | 0.61 | 0.0251 | 0.556 | -0.231 | -0.55 | 2.15 | 0.364 (inactive) | 0.711 | -0.691 | 1.33 (inactive) | 0.505 | -0.248 (inactive) | -0.0527 (inactive) | 0.249 (inactive) | 1.56 (inactive) | -0.0436 (inactive) | 0.187 (inactive) | -0.0251 (inactive) | 0.154 | 0.101
2 | CC(C)c1ccc(NN2C(C(O)c3ccc(N(C)C)cc3)C=CC3C(=O)N(c4ccccc4)C(=O)C32)cc1 (stereo not given) | 1.1 | -1.62 | 0.974 | -0.36 | -0.368 | -0.337 | -1.22 (inactive) | 0.149 | -0.811 | -0.0686 (inactive) | 0.0387 | 0.254 (inactive) | -0.683 (inactive) | 0.421 (inactive) | 0.53 (inactive) | 0.25 (inactive) | -0.172 (inactive) | 0.766 (inactive) | 0.203 | 0.391
3 | CC1=C2[C@@H](CCc3ccccc3)OB(O)C[C@@H]2n2c(=O)n(-c3ccccc3)c(=O)n2C1 | 0.328 | -0.448 | -0.335 | 0.271 | -1.14 | -2.01 | 0.553 (inactive) | 0.146 | -0.126 | -0.699 (inactive) | -0.32 | -2.07 (inactive) | -0.498 (inactive) | 0.369 (inactive) | -0.177 (inactive) | -0.42 (inactive) | -0.618 (inactive) | -0.63 (inactive) | -0.582 | 0.0193
4 | O=C(O)[C@@]1(Cc2ccccc2)N=C(c2ccc(OCCCO)cc2)O[C@H]1c1ccccc1 | 0.83 | -0.664 | -0.235 | 0.275 | 0.237 | 0.628 | 1.29 (inactive) | -0.182 | -0.558 | 0.575 (inactive) | 0.712 | -1.12 (inactive) | 0.551 (inactive) | 1.22 (inactive) | -0.692 (inactive) | 0.291 (inactive) | 0.24 (inactive) | 1.34 (inactive) | 0.655 | -0.0095
5 | O=C(OCCF)C1=CCC(c2cccc(Cl)c2)O1 (stereo not given) | 0.558 | -0.0426 | 0.303 | 1.17 | 0.669 | 0.89 | 1.15 (inactive) | -1.07 | -0.157 | -0.61 (inactive) | -0.185 | -2.59 (inactive) | 0.0509 (inactive) | -1.71 (inactive) | -0.212 (inactive) | -1.56 (inactive) | -0.18 (inactive) | 0.443 (inactive) | 0.122 | 0.0176
